Data taken from PubChem BioAssay (NCI).
About 79,000 compounds went through this panel and 15% of them were active in at least one assay; those are over-represented in the sample as a whole. Values without a mark were called inactive. The source made the active and inactive calls. No stated cut-off is given here; in the data, active means growth inhibition above about 70%; inactive means the rest.

Columns and labels:
[1] = NCI Yeast Anticancer Drug Screen. Data for the rad50 strain (AID 155);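 further: 0% = growth of vehicle-only cultures of the same strain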; settings: S. cerevisiae rad50 strain growth inhibition; at 50.0 µM; stronger effect = higher value
Outline: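 Readout: growth inhibition relative to vehicle-treated cultures. Compound exposure was carried out in a genetically defined yeast strain deficient in DNA damage repair.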

[2] = NCI Yeast Anticancer Drug Screen. Data for the mec2-1 strain (AID 157); settings: S. cerevisiae mec2-1 strain, at 50.0 µM, stronger effect = higher value
Outline: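 Each compound was tested on mec2-1 yeast, a strain altered in DNA damage repair or cell cycle control. Growth inhibition is reported relative to vehicle.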

[3] = NCI Yeast Anticancer Drug Screen. Data for the sgs1 mgt1 strain (AID 161);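 further: 0% = growth of cultures given vehicle only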; settings: S. cerevisiae sgs1 mgt1 strain, at 50.0 µM, stronger effect = higher value
Outline: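 Read-out: growth inhibition vs vehicle controls. Cells: mutant yeast strain deficient in DNA damage repair.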

[4] = NCI Yeast Anticancer Drug Screen. Data for the cln2 rad14 strain (AID 165);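 further: 0% = growth equal to vehicle treated cultures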; settings: S. cerevisiae cln2 rad14 strain, at 50.0 µM, stronger effect = higher value
Outline: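 Test compounds were added to cln2 rad14 yeast cultures; inhibition of growth was then determined by comparison with vehicle treatment.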

[5] = NCI Yeast Anticancer Drug Screen. Data for the bub3 strain (AID 167); settings: S. cerevisiae bub3 mutant strain, at 50.0 µM, stronger effect = higher value
Outline: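 Readout: yeast growth inhibition, expressed relative to vehicle-only wells. The test organism is a mutant strain from a panel with lesions in DNA repair or checkpoint genes.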

[6] = NCI Yeast Anticancer Drug Screen. Data for the mlh1 rad18 strain (AID 175); settings: S. cerevisiae mlh1 rad18 strain growth inhibition; at 50.0 µM; stronger effect = higher value
Outline: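 Inhibition values reflect reduced growth of mutant yeast versus vehicle-treated controls following compound exposure; the mutations affect DNA damage repair.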

Row | Compound | growth inhibition [1] | growth inhibition [2] | growth inhibition [3] | growth inhibition [4] [%] | growth inhibition [5] | growth inhibition [6]
1 | O=C(c1ccccc1)c1oc2ccc(Br)cc2c1-c1cnn(-c2ccccc2)c1 | 29.2% | -9.5% | 11.9% | 15.1 | -3.85% | 22.1%
2 | OCC1OC(n2c(=S)[nH]c3ccccc32)C(O)C1O (stereo unspecified) | 9.4% | -0.9% | 5.4% | 1.2 | 4.4% | 7.4%
3 | Nc1nc2c(C(=O)N3CCCC3)nnn2c2cccc(Cl)c12 | -4.45% | -11.7% | 17% | 18.3 | 9.9% | 0.05%
4 | Nc1ccc(-c2csc(Nc3ccnc4cc(Cl)ccc34)n2)cc1 | -1.75% | -5.4% | 4.25% | -7.85 | 18.9% | 7.6%
5 | Cc1cc(C)c(NC(=O)NC2CCCCC2)c(C)c1 | 4.7% | 7.05% | 23.6% | -3.55 | 34% | 31.1%
6 | COc1ccc(-c2cc(=O)c3c(O)cc(O)cc3o2)cc1Oc1ccc(-c2cc(=O)c3c(O)cc(O)cc3o2)cc1 | 15.6% | -12.2% | -12.3% | 2.35 | -3.7% | 5.1%
7 | O=C(NCc1cccs1)OC1CC2CCC1C2 (stereo unspecified) | 1.6% | -7.45% | 10.8% | -14.8 | -8% | 20.4%
8 | CCc1cc(C(C)(C)C)c(O)c(C(C)(C)C)c1 | 33.6% | 9.65% | 6.25% | 25.2 | 8.4% | 35.4%
9 | CN1CCN(C(=S)C(O)(c2ccccc2)c2ccccc2)CC1 | 1.75% | -1.85% | -2.35% | 1.45 | 16.1% | -8.6%
10 | CC(C)C(=O)Nc1nc(OCCc2ccc([N+](=O)[O-])cc2)c2ncn(C3CC(O)C(CO)O3)c2n1 (stereo unspecified) | 3.5% | -0.2% | 5.8% | 8.5 | -0.75% | -11.8%
11 | O=c1ccn(/C=C\c2nc3ccccc3[nH]c2=O)c(=S)[nH]1 | -37.8% | -27.3% | -35.9% | 13.7 | -17.5% | -40.4%
12 | COC(=O)[C@@H]1CCC(/C(C#N)=C2/CC[C@@H](C(=O)OC)N2)=N1 | 8.45% | 12.6% | 1.2% | -5.1 | 13.2% | 11.1%
13 | Cc1ccc(C)c2c1CCc1cc3ccccc3nc1-2 | 26.4% | -7.5% | 11.8% | 7.9 | 30.2% | 13.8%
14 | Cc1ccc(-c2cc(-c3ccccc3)c(C#N)c(=O)[nH]2)cc1 | 16.1% | 9.4% | 12.6% | 8.55 | 3.8% | 25.6%
15 | OCC(O)C(O)C(O)C(O)C(OCc1ccccc1)OCc1ccccc1 (stereo unspecified) | 11.3% | 7.55% | -23.6% | -12.7 | 5.1% | 9.85%
16 | C=CCc1ccc(C)c(C)c1O | 24.4% | 3.55% | 21.8% | 19.1 | 5.55% | 12.8%
17 | CCCC(CNC(C)=O)(c1ccccc1)C1CCCCC1 (stereo unspecified) | -10.7% | 6.9% | 3.15% | 27.9 | 11.2% | 16.1%
18 | Cc1cn(C2CC(O)C(CO)O2)c(=O)nc1NC1CCCCCCCCCCC1 (stereo unspecified) | 1.25% | 5.7% | 10.1% | 12.9 | -5.5% | -6.4%
19 | N#Cc1cc(Cl)ccc1N=Cc1c(Cl)cccc1Cl | 19.4% | 16.5% | 39.4% | 14.6 | -6.55% | 12.8%
20 | COc1ccc(C2C3=C(CC(C)(C)CC3=O)Oc3cc4c(cc32)OCO4)cc1 (stereo unspecified) | -2.7% | -0.05% | -25% | -0.45 | 0% | -4.95%
21 | COc1cc(C(C)S(=O)(=O)c2ccc(C)cc2)ccc1O (stereo unspecified) | -2.95% | -9.3% | 8.65% | 6.5 | 3.2% | 9.45%

Row | Compound | growth inhibition [1] | growth inhibition [2] | growth inhibition [3] | growth inhibition [4] [%] | growth inhibition [5] | growth inhibition [6]
22 | C=CCSc1ncnc2c1c(C#N)cn2C1OC(CO)C(O)C1O (stereo unspecified) | 22% | -21.2% | -16.9% | 17.5 | 7.25% | 28.4%
23 | O=C(/C=C\c1ccccc1)Nc1c(Cl)cc(Cl)cc1Cl | 0.65% | 10.5% | 9.05% | -8.75 | 39.5% | 23.3%
24 | C=CCCCCCCCCCCCC | -20.1% | 0% | -20.8% | 0.8 | -21.2% | -0.4%
25 | Cc1cccc2c1C1c3ccccc3C(=O)CC1CC2=O (stereo unspecified) | 14.9% | 30% | 22.9% | 25.7 | 11% | 35.2%
26 | CC1=CC(=N/S(=O)(=O)c2ccccc2)/C2CC(C)=C(C)CC2/C1=N\S(=O)(=O)c1ccccc1 (stereo unspecified) | 82.6% (active) | 78.6% (active) | 93% (active) | 56.6 | 81.2% (active) | 85.3% (active)
27 | COc1cc(C(c2c(O)c3ccccc3oc2=O)N2CCCC2)cc(OC)c1OC (stereo unspecified) | -1.2% | 5% | 7.05% | 4.05 | -0.3% | 2.7%
28 | CC(=O)OCc1c(COC(C)=O)c(-c2ccc(Cl)c(Cl)c2)n2c1CCC2 | 14.8% | -17.1% | 3.2% | 16.7 | -21.3% | 13.2%
29 | O=C(c1ccccc1O)N1CCCCC1 | 32.1% | 25.2% | 12.5% | 13.9 | 16.6% | 11.3%
30 | COc1ccc(C=Nc2c(N)[nH]c(=S)[nH]c2=O)cc1 | -15% | -12.8% | -4.15% | 0.7 | -27.8% | -51.7%
31 | O=C1CS[C@@H]2C(=O)CCCC2C1 (stereo partly specified) | -16% | 17.6% | -1.8% | -7.25 | -3.4% | -4.4%
32 | Cc1ccc(NC(=O)C(=O)C(C(=O)c2ccc3ccccc3c2)C2OC(=O)c3ccccc32)c(C)c1 (stereo unspecified) | 45.6% | 26.6% | 32.9% | 11.2 | 34.9% | 62.2%
33 | CCCCCCCCn1c(C)nc2c(cnn2C)c1=O | -9.6% | -19.2% | -6.15% | 20.9 | 36.1% | 4.8%
34 | O=C(Nc1cc2ccccc2cc1C(=O)O)Nc1cccc2ccccc12 | 10.2% | 7% | 32.6% | 6.2 | 20.1% | 30.3%
35 | CCN1C(=O)C(N=[N+]=[N-])(c2ccccc2)C(=O)c2ccccc21 (stereo unspecified) | 10.5% | -8.5% | -16.7% | 6.6 | 2.45% | 0.65%
36 | Cc1cc2c(=O)c3ccccc3[nH]c2c(C(N)=O)c1C | 39.5% | 7.8% | 1.75% | -6.9 | -10.5% | 15.3%
37 | Nc1c(S(N)(=O)=O)cc(S(N)(=O)=O)cc1S(N)(=O)=O | 0.75% | -20.6% | -36% | -24.6 | -29.2% | -16%
38 | N#CC(=C1CCCCC1)c1ccccc1 | -14.1% | -21.2% | -21.6% | -5.75 | -15.9% | -27.1%
39 | CN(C)c1cccc([N+](=O)[O-])c1 | -54.5% | -11% | -44.6% | -32.5 | -35.4% | -48.8%
40 | CCCCCCC(=O)CC1(C(=O)OC)NC(=S)NC(=O)C1C#N (stereo unspecified) | 18.1% | 6.85% | -1.55% | -0.75 | -9.55% | 15.8%
41 | O=c1[nH]cnc2c1cnn2-c1ccccc1 | 17.1% | 5.3% | 9.7% | 3.85 | -2.05% | 22.4%
